Each structure is given as a SMILES string. Several values for one entry are separate records, joined by “and”; a condition that tells them apart may be missing. Equal values may be shown once. Inconclusive results are not listed. Activity calls are given as the source filed them. The calls were made as follows: active = hit-call score of the fitted dose curve at least 0.9, where 1 is the maximum; inconclusive = response in the unintended direction; inactive = score below 0.9.

Sequence of human Aurora Kinase A - serine/threonine-protein Kinase 6 (AurA), AURKA (gene 6790) (O14965 whole entry, looked up): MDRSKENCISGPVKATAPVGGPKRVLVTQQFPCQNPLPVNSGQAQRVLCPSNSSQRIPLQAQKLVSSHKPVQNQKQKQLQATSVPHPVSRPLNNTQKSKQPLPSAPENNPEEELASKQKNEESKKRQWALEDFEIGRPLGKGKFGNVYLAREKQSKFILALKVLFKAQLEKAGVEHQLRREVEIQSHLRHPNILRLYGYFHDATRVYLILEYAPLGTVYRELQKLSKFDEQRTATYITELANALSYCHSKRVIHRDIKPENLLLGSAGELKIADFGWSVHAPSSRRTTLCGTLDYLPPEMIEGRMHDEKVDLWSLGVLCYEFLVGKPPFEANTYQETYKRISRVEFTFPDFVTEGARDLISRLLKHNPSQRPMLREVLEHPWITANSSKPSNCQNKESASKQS
Sequence of human AKT serine/threonine Kinase 2 (AKT2), AKT2 (gene 208) (P31751 whole entry, looked up): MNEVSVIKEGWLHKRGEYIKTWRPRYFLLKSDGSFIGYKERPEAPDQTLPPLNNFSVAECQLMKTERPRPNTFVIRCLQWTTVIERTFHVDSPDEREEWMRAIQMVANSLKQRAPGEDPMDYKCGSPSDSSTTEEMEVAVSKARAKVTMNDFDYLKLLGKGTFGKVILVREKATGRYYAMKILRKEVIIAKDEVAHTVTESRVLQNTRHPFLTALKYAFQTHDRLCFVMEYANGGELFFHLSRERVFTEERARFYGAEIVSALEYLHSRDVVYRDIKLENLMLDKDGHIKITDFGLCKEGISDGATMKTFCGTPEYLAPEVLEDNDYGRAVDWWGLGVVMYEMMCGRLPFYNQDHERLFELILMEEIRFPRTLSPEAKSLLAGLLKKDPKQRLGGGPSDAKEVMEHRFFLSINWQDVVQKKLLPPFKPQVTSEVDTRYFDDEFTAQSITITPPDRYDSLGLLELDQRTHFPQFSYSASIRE

For the first assay, the target named is human AKT serine/threonine Kinase 2 (AKT2), AKT2 (gene 208) (UniProt P31751). The assay can be described thus: NVS_ENZ_hAKT2: NovaScreen (NVS) Enzymatic Assay for human AKT serine/threonine Kinase 2 (AKT2) (AID 2283141). The method in brief:
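Cell-free fluorescence/electrophoretic mobility shift readout of recombinant human AKT2 activity, 1 h after chemical dosing. Duplicate primary screen at 25 uM, then singleton concentration-response up to 50 uM; loss of signal versus DMSO baseline.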
Regarding `Oc1cc(Cl)ccc1Oc1ccc(Cl)cc1Cl`, the AC50 is 41.4 µM (active).

As to `CN1CSC(=S)N(C)C1`, the outcome was inactive. On the same count and under the same terms, the same measure for `Clc1ccccc1-c1nnc(-c2ccccc2Cl)nn1`: “inactive”; for `COC(=O)c1ccccc1S(=O)(=O)NC(=O)N(C)c1nc(C)nc(OC)n1`: “inactive”; for `N#Cc1c(Cl)c(Cl)c(Cl)c(C#N)c1Cl`: “inactive”.

Turning to `Cc1cc(C)nc(NC(=O)NS(=O)(=O)c2ccccc2C(=O)OC2COC2)n1`, the compound was called inactive. Same read-out and setting: for `O=C(O)C(F)(F)C(F)(F)C(F)(F)C(F)(F)C(F)(F)C(F)(F)C(F)(F)F` the value was “inactive”.

The target in the next assay is human Aurora Kinase A - serine/threonine-protein Kinase 6 (AurA), AURKA (gene 6790) (UniProt O14965). The assay can be described thus: NVS_ENZ_hAurA: NovaScreen (NVS) Enzymatic Assay for human Aurora Kinase A - serine/threonine-protein Kinase 6 (AurA) (AID 2283142). The method in brief:
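Cell-free enzymatic assay with human Aurora A, 1 hour after dosing. Fluorescent substrate turnover detected after electrophoretic mobility shift separation of substrate and product. Screened at 25 uM, actives retested in concentration-response up to 50 uM.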
`CCC(C)(C)C(=O)OC1=C(c2ccc(Cl)cc2Cl)C(=O)OC12CCCCC2`: the result was inactive. On the same count and under the same terms, the same measure for `O=C(Nc1ccccc1)Nc1cnns1`: “inactive”. As for `N#Cc1c(Cl)c(Cl)c(Cl)c(C#N)c1Cl`, the compound was classed as inactive. As for `O=S(=O)(O)C(F)(F)C(F)(F)C(F)(F)C(F)(F)C(F)(F)C(F)(F)C(F)(F)C(F)(F)F`, the AC50 was 25.4 µM (active) and 27.4 µM (active). Consider `O=C(O)C(F)(F)C(F)(F)C(F)(F)C(F)(F)C(F)(F)C(F)(F)C(F)(F)F`, for which the call was inactive.

For the origin of these results see PubChem BioAssay (EPA / NIEHS).
